# From PubChem BioAssay
# A selection: hits, their analogues and other compounds. The true share with any hit is near 2.9%.
# Nrf2 inh = Nrf2 qHTS screen for inhibitors. A549 ARE-Fluc reporter, luciferase luminescence, 18-24 h. 2.1% of 360,000 active. AID 504444, 2011. Potency, µM (titrated, usually from 46 µM), for inactives: at the highest dose activity change, negative = inhibition, actives largely listed as inhibitors; further: on the % scale 0 is the no-effect control and ±100 the full control effect; nearly all actives have a fitted effect of over 60% in size
#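 A549 ARE_Fluc cells (5000/well, 5% FBS OPTI-MEM) pre-incubated 2 h, then treated with compounds 18-24 h at 37C/5% CO2 in concentration-response. CellTiter-Fluor viability read first; BugLite luciferase luminescence after 15 min at room temperature gives Nrf2 activity.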
# A549 tox = Nrf2 qHTS screen for inhibitors: counterscreen for cytotoxicity | A549 ARE-Fluc cells, CellTiter-Fluor viability, 18-24 h | Potency, µM (series often up to 46 µM), for the others: at the highest dose activity change, negative = cytotoxicity, most hits filed as inhibitors | 0.16% of 390,000 active | AID 504648, 2011; further: on the % scale 0 is the no-effect control and ±100 the full control effect
#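 Cytotoxicity counterscreen: CellTiter-Fluor fluorescence was measured in A549 ARE_Fluc cells after 18-24 h of compound exposure in a concentration series. The subsequent BugLite luminescent read reports ARE-luciferase activity.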
# S2 tox = Viability Counterscreen for Primary qHTS for Inhibitors of ATXN expression; 0.49% of 400,000 active; S2 cells (HEK-293 line with an ATXN2-luciferase reporter) viability, CellTiter-Fluor protease fluorescence, 24 h; AID 651635, 2014; Potency, µM (doses to about 56.7 µM), usual class: cytotoxic; further: nearly all actives have a fitted effect of over 40% in size
# Nrf2 activator = qHTS of Nrf2 Activators. AREc32 ARE-luciferase reporter (MCF7-derived line), luminescence, 24 h. Potency, µM (doses to about 46.1 µM), for inactives: top-dose activation, most hits filed as activators. 0.31% of 410,000 active. AID 624171, 2012; further: % of control where 0% means no effect; nearly all actives have a fitted effect of over 65% in size
#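 ARE activation measured as luciferase luminescence (Steady-Glo, 30 min RT) in AREc32_Fluc cells after 24 hr compound exposure at 37 deg C, 5% CO2; cells seeded overnight at 1000/well in OPTI-MEM, 5% FBS.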
# ATXN2 expr inh = Primary qHTS for Inhibitors of ATXN expression. HEK-293 ATXN2-luciferase reporter, luminescence, 24 h. Potency, µM (highest dose often 57 µM), inactives show top-dose activity change, negative = inhibition, usual class: inhibitors. 0.72% of 360,000 active. AID 1745845, 2022; further: on the % scale 0 is the no-effect control and ±100 the full control effect; nearly all actives have a fitted effect of over 55% in size
#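 qHTS (up to 57 uM final) was run with 24 h compound exposure of reporter cells at 37 °C. Each well was multiplexed: SteadyGlo luminescence measured ATXN2-luciferase expression after a fluorogenic Gly-Phe-AFC viability readout (25 uM final).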
# Numbers without * were called inactive; i = inactive; ? = inconclusive; . = no result shown. The call rests on the fitted dose curve; in most records, active means well fitted curve in the direction sought with a large enough effect; inconclusive means small, poorly fitted or top-dose-only effect, or another doubt; inactive means no such curve, though single readings can be large; an effect the other way counts as inactive or inconclusive. Potency means the concentration at half of the fitted maximal effect.
SMILES,Nrf2 inh,A549 tox,S2 tox,Nrf2 activator,ATXN2 expr inh
O=C(Nc1cnn(C23CC4CC(CC(C4)C2)C3)c1)c1cnn2c(C(F)(F)F)cc(-c3ccco3)nc12,-11%,0%,?,-1%,22µM*
CC(O)CNCCOc1ccccc1OCc1ccccc1 (stereo unspecified),13%,-5%,i,-1%,?
CC(=O)Oc1c(I)cc(I)cc1C(=O)Nc1ccc(Cl)cc1,23µM*,?,?,0%,?
CCOC(=O)c1ccc(NC(=O)CCc2c(C)nc3cc(-c4ccc(OC)cc4OC)nn3c2C)cc1,5%,-3%,i,1%,5%
COc1cccc(CNC(=O)C2CCN(S(=O)(=O)c3ccc4c(c3)NC(=O)C(C)S4)CC2)c1 (stereo unspecified),18µM*,-5%,i,0%,-6%
COc1ccc2nc(/C=N/NC(=O)[C@H](CCSC)NC(=O)OC(C)(C)C)ccc2c1,-17%,-2%,?,2%,-16%
O=C(NC(=S)Nc1ccccc1Br)c1ccco1,?,8%,i,14µM*,50%
O=c1c2ccccc2ncn1CCCSc1ccc(Cl)cc1,17%,11%,i,0%,-2%
CN(C)CCCNc1c2c(nc3ccccc13)CCC2,5%,13µM*,?,-2%,.
S=C1Cc2ccccc2N1,12µM*,16µM*,5.6µM*,-1%,6.3µM*
COc1ccccc1-c1nn(-c2ccccc2)cc1C(=O)NCC(c1ccco1)N1CCCC1 (stereo unspecified),15%,-1%,i,0%,-3%
CCCC(=O)NC(c1ccco1)c1cc(Cl)c2cccnc2c1O (stereo unspecified),?,?,?,1%,25µM*
NC(=O)c1cc(Sc2ccccc2)nc2ccccc12,-5%,0%,i,2%,19%
CCOC(=O)c1c(C)oc2nc(C)nc(N(C)Cc3ccccc3)c12,13µM*,7%,i,8%,?
COc1cccc2cc(C(=O)NCc3ccccn3)c(=O)oc12,6%,-4%,i,2%,30%
CCOC(=O)COc1ccc2ccccc2c1/C=C/[N+](=O)[O-],?,?,14µM*,?,?
Cc1ccc2nc(C3CCCCC3)c(Cc3ccccc3)n2c1,.,.,13µM*,1%,?
CC(C)(C)C(=O)N(Cc1ccc(Cl)cc1)c1cnccn1,18µM*,-1%,?,0%,.
COc1cc(CNCCc2c[nH]c3ccccc23)ccc1OCc1ccc(F)cc1,12%,2%,.,-3%,?
Cc1onc(C(=O)Nc2ccc(OC(F)(F)F)cc2)c1[N+](=O)[O-],11%,0%,i,3%,-3%
COC(=O)Nc1ccc2c(c1)N(C(=O)CCCl)c1ccccc1S2,-1%,8%,?,?,20%
CCOc1ccc(CN(C)c2ccc(S(=O)(=O)N3CCN(C)CC3)cc2[N+](=O)[O-])cc1OC,16µM*,-4%,i,2%,-34%
C=C1CCC[C@]2(C)C[C@H]3OC(=O)C(CN4CC(C)OC(C)C4)[C@H]3C[C@@H]12 (stereo partly specified),?,-8%,i,?,?
CCN1CCc2c(sc(NC(=O)c3ccc(S(=O)(=O)N4CCCC4)cc3)c2C(=O)NC)C1,1%,-13%,i,12%,-36%
O=C(Nc1ccc(N2CCN(C(=O)c3ccc(Cl)cc3)CC2)cc1)c1ccc2c(c1)OCCO2,6.5µM*,-11%,?,0%,?
COc1cccc(NC(=S)NC(=O)c2cncc(Br)c2)c1,21%,0%,i,1%,14%
Oc1ccccc1/C=N/NC(=S)NC1CC2CCC1C2 (stereo unspecified),1%,-12%,?,2%,8%
CC(C)(C)c1ccc(C(=O)NCCOc2ccccc2)cc1,?,1%,i,-2%,?
CC(C(=O)NCCS(=O)(=O)c1ccc(Cl)cc1)S(=O)(=O)c1ccc(Cl)cc1 (stereo unspecified),9.2µM*,-1%,?,0%,-13%
